An excerpt weighted towards active compounds, which were near 27% of everything screened.
EphB4 antag – blocks human EphB4 binding to ephrin-B2 | P54760 | EphB4 LBD / TNYL-RAW-Alexa532 peptide, fluorescence polarization | inhibition, % at 7 µM | hit rate 0.15% among 97,000 | AID 720;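 active = inhibition above the screen-wide mean inhibition plus 3 SD, cut at about 15% in these data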
CYP2C19 activ – increases human CYP2C19 enzyme activity; P33261; recombinant CYP2C19, luciferin-H EGE luminescence; active compounds read high; 0 = fully inhibited enzyme, 1 = untreated enzyme; activation factor at 5 µM; 96,000 tested, under 10 active;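 active = activation factor of at least 2 at 5 µM in the primary screen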
CYP2C19 inhib – blocks human cytochrome P450 2C19; P33261; CYP2C19 Supersomes, luciferin-H EGE luminescence, 30 min; inhibition, % at 5 µM; hit rate 21% among 96,000;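 active = CYP2C19 inhibition above a set limit at 5 µM in the primary screen, cut at about 50% in these data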
CYP2C9 inh – blocks human cytochrome P450 2C9. AID 777. CYP2C9 Supersomes, luciferin-H conversion, luminescence. hit rate 20% among 96,000. inhibition, % at 5 µM. P11712;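 active = blocking of liver enzyme CYP2C9 beyond about 50% at 5 µM, limit read from the data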
Target sequence (P11712 whole entry, looked up): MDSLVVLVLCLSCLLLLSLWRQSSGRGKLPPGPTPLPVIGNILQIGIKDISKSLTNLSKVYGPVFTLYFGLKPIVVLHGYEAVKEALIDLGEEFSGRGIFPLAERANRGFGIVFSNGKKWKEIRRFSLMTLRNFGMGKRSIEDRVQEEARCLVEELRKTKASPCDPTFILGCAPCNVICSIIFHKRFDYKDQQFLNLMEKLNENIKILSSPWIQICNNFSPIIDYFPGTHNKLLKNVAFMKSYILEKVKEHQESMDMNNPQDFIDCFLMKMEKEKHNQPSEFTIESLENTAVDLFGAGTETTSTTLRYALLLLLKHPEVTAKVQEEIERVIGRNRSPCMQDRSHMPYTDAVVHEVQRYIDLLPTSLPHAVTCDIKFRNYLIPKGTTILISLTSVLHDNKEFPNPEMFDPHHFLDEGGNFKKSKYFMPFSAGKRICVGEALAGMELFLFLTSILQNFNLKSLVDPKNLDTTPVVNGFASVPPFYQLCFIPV
CYP2C9 act – activators of human CYP2C9 | recombinant CYP2C9, luciferin-H conversion, luminescence; active compounds read high; factor 1 = untreated enzyme, 0 = blocked | activation factor at 5 µM | hit rate 1.4% among 96,000 | AID 1024;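 active = activation factor of 2 or more for CYP2C9 at a 5 µM dose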
Of the large screens only hits and unclear results are named; the others gave an inactive call.

CCCCNC(=O)CC1SC(=NCC)N(CC)C1=O (configuration not stated)	none
Cc1nc2sc3c(c2c2nnc(SCC(=O)NCc4ccco4)n12)CCCC3	CYP2C19 inhib 97.6, CYP2C9 inh 71.5
COc1cc(/C=C(/C#N)c2nc3ccccc3[nH]2)ccc1OCC(=O)Nc1ccccc1C(C)C	CYP2C9 inh 60
CCOC(=O)N1CCN(CC(O)COC2CC(C)CCC2C(C)C)CC1 (configuration not stated)	CYP2C19 inhib 57
CCCCCOc1ccc(NC(=O)C(=O)NCCCn2ccnc2)cc1	CYP2C19 inhib 88.6, CYP2C9 inh 83.1
Cc1ccc(N=Cc2ccc(O)cc2O)cc1F	none
Cc1c(C(=O)Nc2ccncc2)sc2nc(-c3ccc(F)cc3)cn12	CYP2C9 inh 73.6 (no result: EphB4 antag)
COc1ccc(NCc2nnc(SCC(=O)N3CCCc4ccccc43)o2)cc1	CYP2C9 inh 60
COc1cc(C2Nc3ccccc3C(=O)N2c2ccccc2OC)ccc1O (configuration not stated)	CYP2C9 inh 79
Cn1nnc2cc(C(=O)N3CCC(c4ccccc4)C3)ccc21 (configuration not stated)	CYP2C19 inhib 79.7
N#CC1=C(N)Oc2c(oc(CO)cc2=O)C1c1cccs1 (configuration not stated)	none
COc1ccc(CCCc2nnc(SCC(=O)N/N=C\c3ccc(O)c(OC)c3)o2)cc1C	none
COc1cc(CC(=O)OCC(=O)Nc2ccc(S(=O)(=O)N3CCCC3)cc2)cc(OC)c1OC	CYP2C9 inh 60.8
CCCNC(=O)COc1ccc(S(=O)(=O)Nc2ccc(C)cc2)cc1	CYP2C19 inhib 69.1, CYP2C9 inh 52.1
Cc1ccc(S(=O)(=O)N(C)CC(=O)Nc2ccccc2)cc1	CYP2C19 inhib 63
CCOC(=O)C(C(=O)OCC)C1CS(=O)(=O)CC1C(C(=O)OCC)C(=O)OCC (configuration not stated)	none (no result: CYP2C19 activ, CYP2C19 inhib, CYP2C9 inh, CYP2C9 act)
Cc1n[nH]c(C)c1S(=O)(=O)N1CCCC(C(=O)N2CCc3ccccc32)C1 (configuration not stated)	CYP2C19 inhib 62
COCC(C)n1c(C)cc(C(=O)CN2C(=O)NC3(CCCCC3C)C2=O)c1C (configuration not stated)	none
CN(c1ccc(C(=O)Nc2ccccc2C(=O)N2CCOCC2)cc1)S(C)(=O)=O	none (no result: CYP2C19 activ, CYP2C19 inhib, CYP2C9 inh, CYP2C9 act)
O=C(CCCc1c[nH]c2ccccc12)N1CCCCCC1	CYP2C19 inhib 98
C/C(Cl)=C\CSc1nnc2n(N)c(=O)c3ccccc3n12	none
Cc1ccc(CNC(=O)C2CCCN(S(=O)(=O)c3cnc[nH]3)C2)cc1 (configuration not stated)	CYP2C19 inhib 96.4, CYP2C9 inh 67.0
O=C(Nc1ccc(Oc2ccc(NC(=O)c3ccco3)c(NC(=O)c3ccco3)c2)cc1)c1ccco1	CYP2C19 inhib 51, CYP2C9 inh 73
C/C(Nc1ccc(F)cc1)=C(/C#N)C(N)=O	none
O=C(c1cc2ccccc2oc1=O)N1CCN(c2ccc(N3CCOCC3)nn2)CC1	none
CC(C)C(NS(=O)(=O)c1ccc2c3c(cccc13)C(=O)N2)C(=O)O (configuration not stated)	none
CN(C)c1ccc(P(=O)(OC2CCCCC2)C(O)c2cccnc2)cc1 (configuration not stated)	none
CC1=C(C(=O)OC(C)C)C(c2c[nH]c3ccccc23)n2ncnc2N1 (configuration not stated)	CYP2C19 inhib 61
CN(C)S(=O)(=O)c1cccc(-c2cn3cc(Cl)ccc3n2)c1	none
O=C(c1cc(-c2ccc3c(c2)OCO3)on1)N1CCN(c2ccccc2)CC1	CYP2C9 inh 50.5
Cc1cccc(-n2nnnc2SCC(=O)NCCN2C(=O)CSC2=O)c1	CYP2C19 inhib 77.2
Cc1ccc2cccc(Oc3cnccn3)c2n1	none
CCn1c(SCC(=O)Nc2ccc(OC)c(OC)c2)nnc1-c1cccs1	none (no result: EphB4 antag)
Cc1cc(C(=O)COC(=O)CN(C)S(=O)(=O)c2ccc(Cl)cc2)c(C)n1Cc1cccs1	CYP2C19 inhib 74
COc1cc(NC(=O)c2ccc(C)cc2)c(OC)cc1NC(=O)CN1CCOCC1	none
COc1cccc(/C=N/NC(=O)CCc2ccccc2)c1	CYP2C19 inhib 60.1
COc1ccc2[nH]c(C)c(CCN3C(=O)OC(C)(C)C3(C)O)c2c1 (configuration not stated)	CYP2C19 inhib 99, CYP2C9 inh 86
O=C(c1cccs1)N1CCCC(c2ccccc2)C1 (configuration not stated)	CYP2C19 inhib 85.3, CYP2C9 inh 53.2

Screening data (PubChem)
